Laboratory results taken from PubChem BioAssay (NCI).
About 83,000 compounds went through this panel and 20% of them were active in at least one assay; those are over-represented in the sample as a whole.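 Results are percent growth after 48 hours of single-concentration exposure. 100 means growth as in untreated cells, lower positive values show inhibition; negative values down to -100 show cell death.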 Values without a mark were called inactive. Calls of active or inactive are those of the source. How the source made its calls: active means growth percent below 10; inactive means the rest.

What was measured:
Assay in all cases: NCI-60 one-dose screen, 48 h (100 = growth as untreated, 0 = no growth, -100 = all killed)
Conditions in all cases: 10 µM unless noted
[1] = system: T-47D breast
[2] = system: BT-549 breast
[3] = system: MDA-MB-435 melanoma
[4] = system: SW-620 colon
[5] = system: MCF7 breast
[6] = system: HCT-116 colon
[7] = system: HCC-2998 colon
[8] = system: KM12 colon

Row | SMILES | growth [1] | growth [2] | growth [3] | growth [4] | growth [5] | growth [6] | growth [7] | growth [8]
1 | COc1cc2c(cc1-c1c(C)noc1C)ncc1nc(C3CC3)n([C@H](C)COC(F)F)c12 | 32.7% | 71.6% | 44.3% | 62.7% | 21.7% | 37% | 57.3% | 51.5%
2 | CCN1CCN(c2nc(C)cc(N(CCCNc3ccnc4cc(Cl)ccc34)Cc3ccco3)n2)CC1 | 68.4% | 54.5% | 4.03% (active) | 39.3% | 32.3% | 42.5% | 88% | 67.9%
3 | CC(=O)OC[C@]12CC[C@@H](/C(C)=N/O)[C@@H]1[C@H]1CC[C@@H]3[C@@]4(C)CCCNC(C)(C)[C@@H]4CC[C@@]3(C)[C@]1(C)CC2 | 47.7% | 66.2% | 81.8% | 80.3% | 57.4% | 46.5% | 95.2% | 76.4%
4 | C=C(C)[C@@H]1CC[C@]2(c3nnc(-c4ccncc4)o3)CC[C@]3(C)[C@H](CC[C@@H]4[C@@]5(C)CCC(=O)NC(C)(C)[C@@H]5CC[C@]43C)[C@@H]12 | 100% | 89.8% | 101% | 103% | 92.9% | 88.8% | 103% | 98.9%
5 | NC(N)=N/N=C/c1ccc(-c2ccc(-c3ccc(Cl)cn3)s2)cc1 | 91.2% | 98.8% | 98.5% | 2.46% (active) | 42.8% | 50.2% | 98.4% | 14.8%
6 | COc1cccc(-c2nn(-c3ccccc3)cc2-c2ccnc(NCCCN)c2)c1 | 59.1% | 68.6% | -6.82% (active) | 43.5% | 41.8% | 45.1% | 65.6% | 71.9%
7 | Cc1ccc2oc(=O)cc(-c3sc(N4CCCCC4)nc3-c3ccccc3)c2c1 | 76.8% | 91.2% | 103% | 96.5% | 70.5% | 89% | 99.3% | 94.8%
8 | COc1cc(/C=N/NC(=S)NNC(=S)NC2CCCCC2)cc(OC)c1OC | 69.9% | 105% | 98.8% | 104% | 92.4% | 104% | 112% | 95.1%
9 | O=S(=O)(NCCNc1cc(-c2cn(-c3ccccc3)nc2-c2cccc(O)c2)ccn1)c1cccc(F)c1 | 11.6% | 48% | 43.5% | 19.1% | 21.4% | 23.2% | -15.6% (active) | 31.1%
10 | C=C1C(=O)O[C@H]2[C@H]1CC/C(COC(=O)NCc1c[nH]c3ccccc13)=C\CC[C@@]1(C)O[C@@H]21 | 37.8% | 50.7% | 46.9% | 2.62% (active) | 17.1% | -12.3% (active) | 97.9% | 96.9%
11 | NC1=NN(c2ccccc2)C(=O)/C1=C/c1ccc(Cl)cc1 | 74.1% | 104% | 105% | 101% | 96.6% | 100% | 109% | 103%
12 | Cn1c(=O)c2c(nc(N3CCCC3)n2C)n(C)c1=O | 90.5% | 97% | 107% | 106% | 99.1% | 93.3% | 108% | 101%
13 | COc1cc(-c2cc3ncccc3c3nc(N)c4cccnc4c23)cc(OC)c1OC | 35% | 27.6% | -33.7% (active) | 23.9% | 21.7% | 9.87% (active) | 40.2% | 30.8%
14 | O=c1[nH]ncc(Br)c1Br | 46.3% | 83.2% | 64.3% | -80.3% (active) | 23% | 15.2% | 54% | 45.8%
15 | O=C(O)c1cccc2c1-c1ccc(Cl)cc1C2 | 97.9% | 113% | 106% | 111% | 104% | 107% | 106% | 108%
16 | CC(c1ccccc1)N1C(=O)C(C2SC(=S)N(C(C)c3ccccc3)C2=O)SC1=S (configuration not stated) | 73.2% | 89.5% | 57.2% | 54.7% | 25.8% | 57% | 107% | 67.9%
17 | O=[N+]([O-])c1cccc(/C=N\Nc2ccccc2)c1 | 55.8% |  | 53.8% | 71.3% | 64.5% | 58.3% | 83.8% | 38.8%

Row | SMILES | growth [1] | growth [2] | growth [3] | growth [4] | growth [5] | growth [6] | growth [7] | growth [8]
18 | O=C(CI)Nc1ccc(O)c2ccccc12 | -52% (active) | 44.1% |  | -68.9% (active) | 0.823% (active) | -59.5% (active) | 82.4% | 64.8%
19 | Brc1ccc2c(c1)c(-c1nc(-c3c[nH]c4ncccc34)cs1)cn2CCCN1CCCCC1 |  | 72.8% | -84% (active) | -63.5% (active) | -68.1% (active) | -62.7% (active) | 34.8% | 14.5%
20 | O=C(O)c1cccc2c1C(=O)N(c1ccc3c(c1)Cc1ccccc1-3)C2=O | 106% |  | 111% | 105% | 93.9% | 112% | 102% | 109%
21 | CCC(c1ccc(OC)cc1)C(CC)c1ccc(O)c(CN2CCCCC2)c1 (configuration not stated) | 36.9% | 72.1% | 81.6% | 71.6% | 63% | 38.7% | 6.27% (active) | 79.7%
22 | O=C(c1ccccc1)C(CN1CCOCC1)c1ccccc1 (configuration not stated) | 64.3% | 30.2% |  | -45.2% (active) | 1.11% (active) | 3.3% (active) | 54.4% | 20.8%
23 | Cc1cc(Cl)nc(N(CCCNc2ccnc3cc(Cl)ccc23)Cc2ccco2)n1 | 3.69% (active) | 8.06% (active) | 22.8% | 20% | 12.2% | 3.68% (active) | 22% | 22.4%
24 | O=C(O)c1cccc2c1Cc1cc([N+](=O)[O-])ccc1-2 | 106% |  | 108% | 103% | 102% | 97.5% | 101% | 109%
25 | O=C(/C=C\c1ccc2c(c1)OCO2)/C=C/c1ccc2c(c1)OCO2 | 75.6% | 67.2% | 17% |  | 13.2% | -12.5% (active) | 41.4% | 8.55% (active)
26 | Nc1nc(N)c2nc3c(nc2n1)CCCCCCCCCC3 | 82.1% | 74.5% |  | 34.3% | 46.2% | 21.4% | 39.2% | 61.4%
27 | COC1=C(Br)C(=O)C(OC)=C(Br)C1=O | 106% | 95.9% | 105% |  | 83% | 90.1% | 114% | 101%
28 | COc1ccc2c(c1)c(-c1nc(-c3c[nH]c4ncccc34)cs1)cn2CCN | 25.7% | 88.2% | 68.9% | 55.3% | 36.5% | 53.5% | 94.9% | 24.4%
29 | OCC12CCCC(CO)(COC1)C2O (configuration not stated) | 101% | 105% |  | 97.1% | 106% | 100% | 100% | 107%
30 | CN(C)c1ccc(N)c2ccccc12 | 80.2% | 80.4% | -91.3% (active) |  | -70.1% (active) | 6.65% (active) | 50.2% | 62.7%
31 | CC1c2ccccc2N(S(=O)(=O)c2ccccc2)C1C (configuration not stated) | 102% |  | 6.95% (active) | 72.7% | 78.5% | 86.2% | 101% | 60%
32 | O=C(NC1=CC(=O)c2ccccc2C1=O)c1ccccc1 | -45.6% (active) |  | 2.96% (active) | -56.2% (active) | 14.3% | -69% (active) | 32.3% | 11.2%
33 | COCCNC1=C(Cl)C(=O)c2ccccc2C1=O | 98.8% | 98.2% | 24.5% |  | 81.3% | 86.8% | 95% | 83.3%
34 | O=[N+]([O-])c1ccc(/C=N\Nc2ccccc2)cc1 | 72.2% |  | 68.9% | 79.9% | 75.1% | 66.3% | 96.6% | 36.1%
